Consider eight compounds from paper PMC11062922 (Nature Chemical Biology, 2023).

Holding throughout (parameters): species or system human, MV4-11 + K-562 + COLO205 + SK-N-BE2 + OVCAR-8
For assay [1], the system named is AURKA. Conditions: read-out: apparent Kd, n = 1.
Assay [2] concerns BCR. Conditions: read-out: apparent Kd, n = 1.
For assay [3], the system named is CAMKK2. Conditions: read-out: apparent Kd, n = 1.
Assay [4] relates to CHEK1. Conditions: read-out: apparent Kd, n = 1.
Assay [5] relates to CSNK1D. Conditions: read-out: apparent Kd, n = 1.
In assay [6] the test system is EPHA4. Conditions: read-out: apparent Kd, n = 1.
Assay [7] concerns EPHA5. Conditions: read-out: apparent Kd, n = 1.
The subject of assay [8] is EPHB2. Conditions: read-out: apparent Kd, n = 1.
Assay [9] has as its system EPHB4. Conditions: read-out: apparent Kd, n = 1.
The subject of assay [10] is MAPK10. Conditions: read-out: apparent Kd, n = 1.
Assay [11] deals with MARK3. Conditions: read-out: apparent Kd, n = 1.
Assay [12] deals with PRKACA. Conditions: read-out: apparent Kd, n = 1.
Assay [13] concerns PRKAG2. Conditions: read-out: apparent Kd, n = 1.
The subject of assay [14] is TNK2. Conditions: read-out: apparent Kd, n = 1.
The test system of assay [15] is MAPK9. Conditions: read-out: apparent Kd, n = 1.
Assay [16] relates to PRKACB. Conditions: read-out: apparent Kd, n = 1.
The subject of assay [17] is TNK1. Conditions: read-out: apparent Kd, n = 1.
For assay [18], the system named is ATM. Conditions: read-out: apparent Kd, n = 1.
For assay [19], the system named is STK4. Conditions: read-out: apparent Kd; compound concentrations:100 nM and 1000 nM (sheet 'Samples'); n = 1.
Setting [20] is: compound concentrations:100 nM and 1000 nM (sheet 'Samples').

Where two headings read alike, the source gives them in different places.

As for `CC(C)N1CCC(n2cnc(-c3ccc(F)cc3)c2-c2ccnc(N)n2)CC1` [SB-223132], the potency estimated from few doses in assay [1] (setting [20]) was 931 nM; in assay [2] (setting [20]), 660 nM; in assay [3] (setting [20]) it was 940 nM; in assay [4] (setting [20]) it was 1740 nM; in assay [5] (setting [20]) it was 25.1 nM; in assay [6] (setting [20]), 692 nM. The potency estimated from few doses in [7] (setting [20]) was 545 nM; in [8] (setting [20]) it was 385 nM; in [9] (setting [20]), 314 nM; in [10] (setting [20]), 1330 nM; in assay [11] (setting [20]), 1770 nM; in assay [12] (setting [20]), 1710 nM. In addition, the figures for the potency estimated from few doses in assay [13] (setting [20]) and in [14] (setting [20]) were 1040 nM and 374 nM, respectively.
`CCOC(=O)N1CCC(n2cnc(-c3ccc(F)cc3)c2-c2ccnc(N)n2)CC1` [SB-219952]: the potency estimated from few doses is 901 nM in assay [1] (compound concentrations: 100 nM and 1000 nM (sheet 'Samples'), CATDS: 9.8512895449749706E-3); 701 nM in assay [3] (compound concentrations: 100 nM and 1000 nM (sheet 'Samples'), CATDS: 1.08972773288713E-2); 1390 nM in assay [4] (compound concentrations: 100 nM and 1000 nM (sheet 'Samples'), CATDS: 8.4863258398705493E-3); 9.15 nM in assay [5] (compound concentrations: 100 nM and 1000 nM (sheet 'Samples'), CATDS: 0.19590664085395099); 493 nM in [6] (compound concentrations: 100 nM and 1000 nM (sheet 'Samples'), CATDS: 1.2785015902171799E-2); 397 nM in [7] (compound concentrations: 100 nM and 1000 nM (sheet 'Samples'), CATDS: 1.42398980321412E-2). Besides, the potency estimated from few doses was 329 nM in assay [8] (compound concentrations: 100 nM and 1000 nM (sheet 'Samples'), CATDS: 1.57002336523176E-2); 344 nM in assay [9] (compound concentrations: 100 nM and 1000 nM (sheet 'Samples'), CATDS: 1.53468623139909E-2); 69 nM in [10] (compound concentrations: 100 nM and 1000 nM (sheet 'Samples'), CATDS: 4.1731696442012502E-2); 107 nM in assay [15] (compound concentrations: 100 nM and 1000 nM (sheet 'Samples'), CATDS: 3.1045225372311899E-2); 1300 nM in [11] (compound concentrations: 100 nM and 1000 nM (sheet 'Samples'), CATDS: 8.6555083221940901E-3); 1690 nM in [12] (compound concentrations: 100 nM and 1000 nM (sheet 'Samples'), CATDS: 8.0141425433071494E-3). Further, the potency estimated from few doses in [16] (compound concentrations: 100 nM and 1000 nM (sheet 'Samples'), CATDS: 7.9637145567790901E-3) was 1730 nM; in [13] (compound concentrations: 100 nM and 1000 nM (sheet 'Samples'), CATDS: 9.8371603155967009E-3), 905 nM; in assay [17] (compound concentrations: 100 nM and 1000 nM (sheet 'Samples'), CATDS: 1.30567209660681E-2), 472 nM; in assay [14] (compound concentrations: 100 nM and 1000 nM (sheet 'Samples'), CATDS: 1.6319458510121398E-2), 307 nM.
As for `Cl.Nc1c(C(=O)c2cccc(C#CCN3CCCCC3)c2)cnn1-c1ccc(F)cc1` [RO1154461-001], the potency estimated from few doses in assay [18] (compound concentrations: 100 nM and 1000 nM (sheet 'Samples'), CATDS: 2.8189903331148802E-2) is 161 nM; in assay [1] (compound concentrations: 100 nM and 1000 nM (sheet 'Samples'), CATDS: 1.31144942702613E-2), 784 nM; in assay [2] (compound concentrations: 100 nM and 1000 nM (sheet 'Samples'), CATDS: 1.8870015548456399E-2), 336 nM; in assay [3] (compound concentrations: 100 nM and 1000 nM (sheet 'Samples'), CATDS: 1.2329030932227101E-2), 934 nM; in [4] (compound concentrations: 100 nM and 1000 nM (sheet 'Samples'), CATDS: 1.05759590598224E-2), 1550 nM; in assay [6] (compound concentrations: 100 nM and 1000 nM (sheet 'Samples'), CATDS: 1.83423267934671E-2), 356 nM. For the same compound, the potency estimated from few doses in [7] (compound concentrations: 100 nM and 1000 nM (sheet 'Samples'), CATDS: 2.15215497869925E-2) is 260 nM; in assay [8] (compound concentrations: 100 nM and 1000 nM (sheet 'Samples'), CATDS: 2.8724117835498601E-2), 156 nM; in [9] (compound concentrations: 100 nM and 1000 nM (sheet 'Samples'), CATDS: 3.5435159362778398E-2), 111 nM; in assay [11] (compound concentrations: 100 nM and 1000 nM (sheet 'Samples'), CATDS: 9.8950713499473906E-3), 2030 nM; in assay [12] (compound concentrations: 100 nM and 1000 nM (sheet 'Samples'), CATDS: 1.0779981289506101E-2), 1440 nM; in assay [16] (compound concentrations: 100 nM and 1000 nM (sheet 'Samples'), CATDS: 1.14120731511483E-2) it was 1190 nM. The potency estimated from few doses was 75.5 nM in assay [17] (compound concentrations: 100 nM and 1000 nM (sheet 'Samples'), CATDS: 4.5946833879509097E-2); 56.1 nM in assay [14] (compound concentrations: 100 nM and 1000 nM (sheet 'Samples'), CATDS: 5.6879237534392203E-2).
With `CN(c1ccc(NC(=O)Nc2cccc(Cl)c2)cc1)c1ccnc(N)n1.Cl` [GW830707A], the potency estimated from few doses in [18] (compound concentrations: 100 nM and 1000 nM (sheet 'Samples'), CATDS: 7.3316367539925598E-2) is 4.81 nM; in assay [1] (compound concentrations: 100 nM and 1000 nM (sheet 'Samples'), CATDS: 1.10158492855777E-2), 1100 nM; in assay [2] (compound concentrations: 100 nM and 1000 nM (sheet 'Samples'), CATDS: 2.64796261985909E-2), 26.5 nM; in assay [6] (compound concentrations: 100 nM and 1000 nM (sheet 'Samples'), CATDS: 2.6652421745355599E-2), 26.2 nM; in assay [7] (compound concentrations: 100 nM and 1000 nM (sheet 'Samples'), CATDS: 2.89918726046417E-2), 22 nM; in assay [8] (compound concentrations: 100 nM and 1000 nM (sheet 'Samples'), CATDS: 3.95108410825031E-2), 12.4 nM. The potency estimated from few doses in [9] (compound concentrations: 100 nM and 1000 nM (sheet 'Samples'), CATDS: 6.0687941062208699E-2) is 6.3 nM; in assay [12] (compound concentrations: 100 nM and 1000 nM (sheet 'Samples'), CATDS: 2.4809932188679999E-2), 30.7 nM; in [16] (compound concentrations: 100 nM and 1000 nM (sheet 'Samples'), CATDS: 1.9106655898432998E-2) it was 60.7 nM; in assay [17] (compound concentrations: 100 nM and 1000 nM (sheet 'Samples'), CATDS: 0.104039802479183) it was 3.01 nM; in assay [14] (compound concentrations: 100 nM and 1000 nM (sheet 'Samples'), CATDS: 3.7589632297420301E-2) it was 13.5 nM.
For the compound `CNC(=O)c1ccccc1Nc1nc(Nc2ccc(N3CCOCC3)cc2)ncc1Cl.Cl` [GSK1576028A], the potency estimated from few doses in [1] (setting [20]) is 11 nM; in [2] (setting [20]) it was 781 nM; in [10] (setting [20]) it was 60.1 nM; in assay [15] (setting [20]), 220 nM; in [13] (setting [20]) it was 587 nM; in assay [19], 675 nM. The potency estimated from few doses is 7.93 nM in assay [17] (setting [20]) and 731 nM in assay [14] (setting [20]).
For `NCCNS(=O)(=O)c1ccc(-c2ccnc3[nH]ccc23)cc1` [GSK977617A], the potency estimated from few doses was 295 nM in assay [18] (setting [20]); 244 nM in assay [2] (setting [20]); 1970 nM in assay [3] (setting [20]); 2250 nM in [4] (setting [20]); 287 nM in assay [6] (setting [20]); 267 nM in assay [7] (setting [20]). Also, the potency estimated from few doses in [8] (setting [20]) is 189 nM; in assay [9] (setting [20]), 171 nM; in assay [12] (setting [20]), 361 nM; in assay [16] (setting [20]), 571 nM; in [17] (setting [20]), 181 nM; in assay [14] (setting [20]), 233 nM.
In the case of `CCn1c(-c2nonc2N)nc2c(C#CC(C)(C)O)nc(OC[C@@H](N)c3ccccc3)cc21` [GSK938890A], the potency estimated from few doses in assay [12] (compound concentrations: 100 nM and 1000 nM (sheet 'Samples'), CATDS: 0.21319960399835) is 22.6 nM; in assay [16] (compound concentrations: 100 nM and 1000 nM (sheet 'Samples'), CATDS: 0.177486762785802), 30.8 nM.
Turning to `Cl.Cl.NCC(C(=O)Nc1cc(Br)c(-c2ccnc3[nH]ccc23)s1)c1ccccc1.NCC(C(=O)Nc1cc(Br)c(-c2ccnc3[nH]ccc23)s1)c1ccccc1` (stereo not drawn) [GSK1269851A], the potency estimated from few doses in assay [18] (setting [20]) was 275 nM; in assay [1] (setting [20]) it was 768 nM; in assay [2] (setting [20]), 90.4 nM; in assay [3] (setting [20]), 1310 nM; in assay [4] (setting [20]), 1700 nM; in assay [6] (setting [20]), 510 nM. For the same compound, the potency estimated from few doses in [7] (setting [20]) was 74.9 nM; in [8] (setting [20]), 94.9 nM; in [9] (setting [20]), 54.6 nM; in assay [16] (setting [20]), 1920 nM; in [13] (setting [20]) it was 111 nM; in assay [17] (setting [20]), 62.7 nM. Further, in assay [14] (setting [20]), the potency estimated from few doses was 46.6 nM.
